Data: PubChem BioAssay
Entries with a potency or affinity are not part of this list. Calls of active or inactive are those of the source. How the calls were made is not given here.

target: Plasmodium falciparum protein kinase 6 (PK6, PF3D7_1337100) (UniProt Q8IDW1); assay: PfPK6 kinase inhibitors, biochemical, TCAMS library (AID 1159586); settings: recombinant PfPK6, Kinase-Glo ATP depletion luminescence
Sequence (Q8IDW1 1-305): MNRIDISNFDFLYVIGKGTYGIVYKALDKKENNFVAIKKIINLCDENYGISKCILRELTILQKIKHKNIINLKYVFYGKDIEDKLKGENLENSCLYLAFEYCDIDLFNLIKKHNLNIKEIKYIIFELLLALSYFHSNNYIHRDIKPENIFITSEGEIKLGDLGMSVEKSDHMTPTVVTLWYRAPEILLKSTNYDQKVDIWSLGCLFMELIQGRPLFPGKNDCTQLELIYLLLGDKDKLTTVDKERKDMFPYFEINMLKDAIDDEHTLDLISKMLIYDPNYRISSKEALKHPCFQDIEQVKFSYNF

outcome, inactive:
CN(C)CCOc1cc(O)c2c(c1)OC(C)(C)C=C2c1cccs1
COc1ccc(Nc2nccc(N3CCC(NC(=O)Nc4ccc5c(c4)OCO5)C3)n2)cc1 (stereo not given)
O=C(NCCCCN1CCN(c2cccc(Cl)c2Cl)CC1)c1ccc2c(c1)CCN(C1CCC1)CC2
CNC(=O)c1cnc(Nc2ccc(N3CCN(C)CC3)cc2)nc1Nc1cccc(OC)c1
CC(C)n1ncc2c(C(=O)N3CCCC4CCCCC43)cc(C3CC3)nc21 (stereo not given)
O=C(Nc1cc(C(F)(F)F)cc(C(F)(F)F)c1)c1cc(C(F)(F)F)cc(C(F)(F)F)c1
CC(C)c1sc(N2CCN(C)CC2)nc1C(=O)Nc1ccc(F)cc1C(F)(F)F
O=C(NCCc1ccccc1)[C@H](Cc1ccccc1)Nc1ccnc(NCC2CCCCC2)n1
C=CCc1cc(OC)ccc1OCCCOc1c(C)nc(N)nc1N
COc1cc(Nc2nccc(N3CCC(NC(=O)c4cccc(C#N)c4)C3)n2)cc(OC)c1OC (stereo not given)
Cc1ccc(NC(=O)c2ccc3ncccc3c2)cc1OC1CCN(Cc2ccsc2)CC1
COc1cccc(N(CCCN2C(=O)c3cccc4cccc(c34)C2=O)C(=O)c2ccccc2C)c1
Cc1cccc2[nH]c(-c3ccc(-c4cccc(CN5CCC(CO)CC5)c4)s3)nc12
Nc1nc(N)c2c(Oc3cccnc3)cccc2n1
COc1cc2nc(Nc3ccc(C)cc3)nc(Nc3ccc(C)cc3)c2cc1OC
Cc1cc(N[C@@H](Cc2ccccc2)C(=O)NCCc2ccccc2)nc(NCC2CCCCC2)n1
CCN(CC)CCN(Cc1ccc(-c2ccc(C(F)(F)F)cc2)cc1)C(=O)Cn1c(CCc2c(F)ccc(F)c2F)nc(=O)c2ccccc21
Cc1noc(C)c1-c1ccc2c(Nc3ccccc3C(C)(C)C)c(C(=O)NCc3ccc4c(c3)OCO4)cnc2c1
CN1CCN(c2ccc(-c3cc(-c4cc(F)c(F)c(F)c4)cnc3N)cc2)CC1
Cc1cc(NC(=O)c2cccs2)ccc1OC1CCN(Cc2ccc(F)cc2)C1 (stereo not given)
CCNc1cc(C(=O)N[C@@H](Cc2ccccc2)[C@H](O)CNC2(CC)CCCCC2)cc(N2CCCCS2(=O)=O)c1
Cc1csc(-c2nc(NCc3cccnc3)ncc2-c2ccsc2)n1
COc1ccc(C=NNc2cc(C)nc3ccc(OC)cc23)c(OC)c1
O=C(c1ccc(F)c(F)c1)N1CCOC(CCN2CCC(c3ccccc3)CC2)(c2ccc(Cl)c(Cl)c2)C1 (stereo not given)
COc1ccc2nccc([C@@H](O)CN3CCC(NC(=O)/C=C/c4ccc5[nH]c(=O)ccc5c4)CC3)c2c1
COc1ccccc1CCNc1nc(C)cc(N[C@@H](Cc2ccccc2)C(=O)NCCCOC(C)C)n1
COc1ccccc1-c1cccc(Nc2c(Nc3ccc(Cl)cc3)c(=O)c2=O)c1
Cc1cc(-c2ccc(NC(=O)c3coc4ccc(N5C[C@@H](C)N(C)[C@@H](C)C5)cc34)cc2C)cc(C)n1
CCCCCC(C)C(C)c1cc(OC(N)=O)c2c(c1)OC(C)(C)C=C2c1ccncc1 (stereo not given)
Cc1cc(N[C@@H](Cc2ccccc2)C(=O)NCCOc2ccccc2)nc(NCCc2ccc(F)cc2)n1
COc1cccc(Nc2nc(NCCO)c3ccccc3n2)c1
COc1ccc(C(C(=O)NC2CCN(C[C@H](O)c3ccnc4ccc(OC)cc34)CC2)N2CCN(c3ccc([N+](=O)[O-])cc3)CC2)cc1 (stereo not given in full)
CC(C)COc1ccc(Cl)cc1Cc1ccc(-c2nc3ccc(F)cc3[nH]2)o1
COc1ccccc1NC(=O)OC(COc1ccc(N)cc1)CN1CC=C(c2ccccc2)CC1 (stereo not given)
COCCn1c(C)cc(C(=O)CN2C(=O)NC(C)(c3ccc(C(C)(C)C)cc3)C2=O)c1C (stereo not given)
COc1ccc2ncc(Cl)c(CCN3CCC(NCc4ccc5c(n4)NC(=O)CO5)CC3)c2c1
NC(=NCCCc1ccccc1)c1cccc(C(N)=NCCCc2ccccc2)n1
COc1cc2nc(C)nc(Nc3ccc(Cc4ccccc4)cc3)c2cc1OC
COc1ccc(-c2nonc2NC(=O)c2ccc(OC(C)C)cc2)cc1OC
CCc1c(CCNCCCCCCNCCc2ccc(Br)cc2)ccc(O)c1O
